Data: the supplement of paper PMC13380429

Tested on: Vero E6 infected with SARS-CoV-2
Test: inhibition of SARS-CoV-2 cytopathic effect; higher = more antiviral protection, active = above 15
Details: 48 h

Measured: inhibition of SARS-CoV-2 cytopathic effect

CC(=O)O[C@H]1C[C@@H]2CC[C@@H]3[C@H](CC[C@@]4(C)[C@H]3C[C@H](N3CC[N+](C)(C)CC3)[C@@H]4OC(C)=O)[C@@]2(C)C[C@@H]1N1CC[N+](C)(C)CC1 [pipecuronium]
inactive: 1 nM -1.2% | 8.33 nM -0.41% | 100 nM -0.11% | 833.33 nM -1.81% | 10000 nM -1.58%

CCC(=O)NC[C@@H]1C[C@H]1c1cccc2c1CCO2 [tasimelteon]
inactive: 1 nM -0.84% | 8.33 nM 1.68% | 100 nM -0.1% | 833.33 nM 0.64% | 10000 nM -1.54%

CCn1nc(C)c2c1C(c1ccccc1)=NCC(=O)N2 [ripazepam]
inactive: 1 nM -1.39% | 8.33 nM 0.91% | 100 nM 0.56% | 833.33 nM -0.98% | 10000 nM -3.15%

CCN[C@@H](C)Cc1cccc(C(F)(F)F)c1 [dexfenfluramine]
inactive: 1 nM 1.76% | 8.33 nM -0.09% | 100 nM 2.9% | 833.33 nM -3.54% | 10000 nM 0.8%

C[C@H](/C=C/[C@H](C)C(C)(C)O)[C@H]1CC[C@H]2/C(=C/C=C3C[C@@H](O)C[C@H](O)C3)CCC[C@]12C [paricalcitol]
inactive: 1 nM 0.83% | 8.33 nM 3.37% | 100 nM -0.2% | 833.33 nM 1.21% | 10000 nM -0.81%

O=C1c2c(O)cc(O)cc2O[C@H](c2ccc(O)c(O)c2)[C@H]1O [taxifolin]
inactive: 1 nM 0.69% | 8.33 nM 1.31% | 100 nM 0.66% | 833.33 nM 0.83% | 10000 nM 2.25%
